Of roughly 7,900 targets only a part is listed; those with a hit were picked by preference. About 0.6% of all pairs of compound and target were hits. A number with no mark means an inactive call.

35 targets from the supplement of paper PMC10849652 can be followed below.

UniProt P05114, sequence (P05114 whole entry, looked up): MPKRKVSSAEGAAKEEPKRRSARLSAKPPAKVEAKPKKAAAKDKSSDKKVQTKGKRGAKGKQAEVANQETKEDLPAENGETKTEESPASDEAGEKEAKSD
UniProt P30711, sequence (P30711 whole entry, looked up): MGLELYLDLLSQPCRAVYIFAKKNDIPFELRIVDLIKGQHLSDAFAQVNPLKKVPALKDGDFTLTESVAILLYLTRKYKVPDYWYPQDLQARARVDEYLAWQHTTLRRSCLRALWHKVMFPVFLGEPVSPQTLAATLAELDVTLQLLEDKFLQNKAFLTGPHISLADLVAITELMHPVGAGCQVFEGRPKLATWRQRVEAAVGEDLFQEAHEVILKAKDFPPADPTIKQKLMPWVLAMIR
UniProt O76003, sequence (O76003 whole entry, looked up): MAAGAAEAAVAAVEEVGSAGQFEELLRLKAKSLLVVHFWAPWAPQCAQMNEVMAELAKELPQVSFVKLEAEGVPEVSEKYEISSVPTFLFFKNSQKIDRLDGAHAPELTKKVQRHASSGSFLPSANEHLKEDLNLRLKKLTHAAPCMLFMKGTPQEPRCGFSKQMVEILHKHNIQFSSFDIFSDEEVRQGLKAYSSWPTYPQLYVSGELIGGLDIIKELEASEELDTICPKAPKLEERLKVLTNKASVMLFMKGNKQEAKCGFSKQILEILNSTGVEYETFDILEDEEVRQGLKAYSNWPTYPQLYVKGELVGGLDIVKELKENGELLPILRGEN
UniProt Q9HCG7, sequence (Q9HCG7 whole entry, looked up): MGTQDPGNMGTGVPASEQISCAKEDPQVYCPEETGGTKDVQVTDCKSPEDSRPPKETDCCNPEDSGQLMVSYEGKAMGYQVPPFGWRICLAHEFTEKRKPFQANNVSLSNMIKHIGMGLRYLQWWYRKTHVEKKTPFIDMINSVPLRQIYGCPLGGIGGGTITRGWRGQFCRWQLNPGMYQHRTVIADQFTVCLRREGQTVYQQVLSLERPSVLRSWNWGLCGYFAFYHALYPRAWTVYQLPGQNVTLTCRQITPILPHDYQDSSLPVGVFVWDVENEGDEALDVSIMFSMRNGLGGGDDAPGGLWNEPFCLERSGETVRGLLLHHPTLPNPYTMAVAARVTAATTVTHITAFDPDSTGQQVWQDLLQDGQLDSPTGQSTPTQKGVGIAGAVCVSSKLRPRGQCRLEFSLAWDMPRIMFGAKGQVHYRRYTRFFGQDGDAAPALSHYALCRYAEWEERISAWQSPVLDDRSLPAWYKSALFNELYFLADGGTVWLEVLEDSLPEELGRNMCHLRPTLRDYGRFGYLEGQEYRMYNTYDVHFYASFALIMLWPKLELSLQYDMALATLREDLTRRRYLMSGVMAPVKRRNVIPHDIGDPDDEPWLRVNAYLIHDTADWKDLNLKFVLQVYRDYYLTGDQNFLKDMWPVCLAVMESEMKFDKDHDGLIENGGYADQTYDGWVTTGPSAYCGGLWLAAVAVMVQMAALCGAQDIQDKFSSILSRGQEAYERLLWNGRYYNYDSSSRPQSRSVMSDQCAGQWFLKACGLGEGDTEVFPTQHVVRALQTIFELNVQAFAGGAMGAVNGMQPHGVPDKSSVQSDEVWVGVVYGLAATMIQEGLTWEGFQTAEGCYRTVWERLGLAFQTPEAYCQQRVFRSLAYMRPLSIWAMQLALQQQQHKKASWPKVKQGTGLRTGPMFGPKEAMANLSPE
UniProt P52789, sequence (P52789 whole entry, looked up): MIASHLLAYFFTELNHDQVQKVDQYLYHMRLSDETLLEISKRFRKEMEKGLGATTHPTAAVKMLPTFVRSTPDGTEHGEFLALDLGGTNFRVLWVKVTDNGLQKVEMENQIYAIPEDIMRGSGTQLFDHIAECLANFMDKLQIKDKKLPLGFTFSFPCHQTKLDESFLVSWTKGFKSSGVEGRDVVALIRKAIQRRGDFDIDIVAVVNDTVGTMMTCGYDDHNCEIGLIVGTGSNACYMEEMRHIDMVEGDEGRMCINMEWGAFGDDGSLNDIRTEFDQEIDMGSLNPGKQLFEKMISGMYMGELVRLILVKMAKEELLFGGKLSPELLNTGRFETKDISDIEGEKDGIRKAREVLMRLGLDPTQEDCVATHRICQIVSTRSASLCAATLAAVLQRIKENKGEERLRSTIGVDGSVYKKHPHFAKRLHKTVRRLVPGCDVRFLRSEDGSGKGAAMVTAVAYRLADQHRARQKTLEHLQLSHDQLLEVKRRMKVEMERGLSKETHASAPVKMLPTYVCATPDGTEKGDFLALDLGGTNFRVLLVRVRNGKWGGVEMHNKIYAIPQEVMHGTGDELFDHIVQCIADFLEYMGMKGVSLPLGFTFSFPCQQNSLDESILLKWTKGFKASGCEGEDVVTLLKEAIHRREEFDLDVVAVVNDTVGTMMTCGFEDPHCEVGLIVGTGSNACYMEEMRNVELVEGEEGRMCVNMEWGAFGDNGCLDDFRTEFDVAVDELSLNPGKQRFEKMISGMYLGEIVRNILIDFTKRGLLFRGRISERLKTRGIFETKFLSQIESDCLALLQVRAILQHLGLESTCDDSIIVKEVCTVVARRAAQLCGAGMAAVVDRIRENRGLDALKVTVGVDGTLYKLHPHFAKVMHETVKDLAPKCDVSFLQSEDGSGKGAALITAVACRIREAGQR
UniProt Q9UKD1, sequence (Q9UKD1 whole entry, looked up): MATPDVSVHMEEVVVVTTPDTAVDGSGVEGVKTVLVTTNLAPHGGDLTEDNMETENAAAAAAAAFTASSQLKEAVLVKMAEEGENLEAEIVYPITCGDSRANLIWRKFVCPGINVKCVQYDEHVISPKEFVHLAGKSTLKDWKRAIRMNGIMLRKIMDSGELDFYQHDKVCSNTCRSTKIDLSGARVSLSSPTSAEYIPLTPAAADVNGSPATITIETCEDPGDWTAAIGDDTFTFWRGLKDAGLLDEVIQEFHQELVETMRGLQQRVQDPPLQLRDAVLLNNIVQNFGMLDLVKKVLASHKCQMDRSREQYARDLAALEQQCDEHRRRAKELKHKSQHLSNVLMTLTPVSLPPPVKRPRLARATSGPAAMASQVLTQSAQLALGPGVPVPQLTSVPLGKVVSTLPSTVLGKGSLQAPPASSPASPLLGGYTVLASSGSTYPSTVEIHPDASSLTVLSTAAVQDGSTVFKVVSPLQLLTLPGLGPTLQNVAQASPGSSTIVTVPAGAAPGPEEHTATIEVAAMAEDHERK
UniProt P55795, sequence (P55795 whole entry, looked up): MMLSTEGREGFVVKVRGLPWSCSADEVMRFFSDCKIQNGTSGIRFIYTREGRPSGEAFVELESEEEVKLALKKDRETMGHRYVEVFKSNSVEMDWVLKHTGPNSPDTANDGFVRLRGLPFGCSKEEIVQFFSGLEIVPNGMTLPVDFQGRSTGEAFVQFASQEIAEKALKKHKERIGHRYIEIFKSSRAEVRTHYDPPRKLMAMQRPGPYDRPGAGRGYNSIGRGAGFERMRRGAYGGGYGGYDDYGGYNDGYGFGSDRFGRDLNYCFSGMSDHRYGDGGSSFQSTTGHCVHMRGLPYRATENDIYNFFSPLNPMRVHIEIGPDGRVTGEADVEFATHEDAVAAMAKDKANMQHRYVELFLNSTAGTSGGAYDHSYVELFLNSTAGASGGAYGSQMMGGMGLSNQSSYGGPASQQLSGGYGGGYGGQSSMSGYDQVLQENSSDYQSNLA
UniProt Q53T59, sequence (Q53T59 whole entry, looked up): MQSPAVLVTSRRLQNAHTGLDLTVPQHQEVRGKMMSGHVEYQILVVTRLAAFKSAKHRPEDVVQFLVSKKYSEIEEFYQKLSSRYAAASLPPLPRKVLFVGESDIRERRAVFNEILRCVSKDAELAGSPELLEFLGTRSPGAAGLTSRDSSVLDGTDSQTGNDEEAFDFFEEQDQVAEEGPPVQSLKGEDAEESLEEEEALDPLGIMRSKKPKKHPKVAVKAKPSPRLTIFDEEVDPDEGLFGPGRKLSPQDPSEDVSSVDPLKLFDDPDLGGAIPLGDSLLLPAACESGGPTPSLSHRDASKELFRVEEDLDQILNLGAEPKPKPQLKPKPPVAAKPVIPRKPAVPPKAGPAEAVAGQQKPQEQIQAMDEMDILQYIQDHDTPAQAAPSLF
UniProt Q9UJY4, sequence (Q9UJY4 whole entry, looked up): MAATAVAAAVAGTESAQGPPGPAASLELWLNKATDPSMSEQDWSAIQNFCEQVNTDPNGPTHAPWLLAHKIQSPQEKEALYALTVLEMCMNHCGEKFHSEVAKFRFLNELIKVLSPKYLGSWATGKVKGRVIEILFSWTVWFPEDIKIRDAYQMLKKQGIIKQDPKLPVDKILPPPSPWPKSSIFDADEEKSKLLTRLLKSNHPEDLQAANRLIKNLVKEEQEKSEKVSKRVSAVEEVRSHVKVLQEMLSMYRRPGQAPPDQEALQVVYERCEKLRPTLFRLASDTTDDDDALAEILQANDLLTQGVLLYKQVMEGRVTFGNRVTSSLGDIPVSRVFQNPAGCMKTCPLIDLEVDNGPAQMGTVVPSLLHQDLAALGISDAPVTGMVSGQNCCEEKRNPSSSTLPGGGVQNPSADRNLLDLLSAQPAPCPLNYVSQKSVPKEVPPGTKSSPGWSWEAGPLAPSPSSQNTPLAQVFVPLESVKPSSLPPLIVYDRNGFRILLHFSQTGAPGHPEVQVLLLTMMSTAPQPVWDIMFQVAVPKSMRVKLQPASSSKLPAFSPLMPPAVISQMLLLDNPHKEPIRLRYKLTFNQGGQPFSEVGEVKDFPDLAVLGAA
UniProt P22570, sequence (P22570 whole entry, looked up): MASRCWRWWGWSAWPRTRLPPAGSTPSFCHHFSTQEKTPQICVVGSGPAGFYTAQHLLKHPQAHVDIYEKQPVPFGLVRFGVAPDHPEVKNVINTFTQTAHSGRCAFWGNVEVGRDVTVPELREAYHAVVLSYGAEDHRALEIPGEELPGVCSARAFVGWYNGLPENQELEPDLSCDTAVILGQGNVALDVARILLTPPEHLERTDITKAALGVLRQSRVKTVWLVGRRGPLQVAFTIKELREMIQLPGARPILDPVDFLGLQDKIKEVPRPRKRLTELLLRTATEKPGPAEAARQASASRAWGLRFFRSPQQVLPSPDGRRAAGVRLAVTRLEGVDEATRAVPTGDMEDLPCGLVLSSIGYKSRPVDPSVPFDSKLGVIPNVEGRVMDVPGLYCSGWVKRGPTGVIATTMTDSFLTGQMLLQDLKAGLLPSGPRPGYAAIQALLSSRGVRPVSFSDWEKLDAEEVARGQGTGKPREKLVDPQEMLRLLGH

Compound in one test: CC[C@@H]1C(=O)N(C)c2cnc(Nc3ccc(C(=O)NC4CCN(C)CC4)cc3OC)nc2N1C1CCCC1
Kind of test: log2 fold change, soluble protein after heating vs DMSO (PISA); higher = thermal stabilisation; K562 cells, 10 uM, 30 min; active = over 0.2 and 3.5 SD of the protein, either way, in both replicates (recomputed). The method in brief: (§1)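 K562 cells at 2×10^6 cells/mL were given 10 μM compound for 30 min. Aliquots then went through 3 min of heating across 48°C-58°C, were pooled, and were extracted in PBS with 0.5% NP-40 at 4°C, and the supernatant after 21,000xg for 90 min was quantified by TMTpro 16plex LC-MS/MS with channel sums equalised. Thermal stability relative to control samples, from duplicates, is given as log2 fold change.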
With FHOD1 (UniProt Q9Y613), the log2 fold change was 0.127.

GLB1 (UniProt P16278): the log2 fold change is -0.707 (active).

Consider HDGFL2 (UniProt Q7Z4V5), for which the log2 fold change is -0.019.

As for FYB1 isoform 3 (UniProt O15117), the log2 fold change is -0.018.

Regarding GSTT1 (UniProt P30711), the log2 fold change is 0.02.

In the case of HEXA (UniProt P06865), the log2 fold change was -0.423 (active).

As to GLUL (UniProt P15104), the log2 fold change is 0.049.

Regarding HS1BP3 (UniProt Q53T59), the log2 fold change is -0.038.

On to ICMT (UniProt O60725), for which the log2 fold change was 0.202.

HNRNPH2 (UniProt P55795): the log2 fold change was -0.119.

Regarding GGA2 (UniProt Q9UJY4), the log2 fold change was 0.022.

Take GBA2 (UniProt Q9HCG7): the log2 fold change is 0.

HK2 (UniProt P52789): the log2 fold change is -0.156.

On to GMEB2 (UniProt Q9UKD1), for which the log2 fold change was 0.05.

Consider IFRD1 (UniProt O00458), for which the log2 fold change was 0.107.

Regarding GAK (UniProt O14976), the log2 fold change was 0.673.

For HDAC7 isoform 5 (UniProt Q8WUI4), the log2 fold change is 0.051.

Consider HNRNPUL1 (UniProt Q9BUJ2), for which the log2 fold change was 0.051.

Regarding HSD17B12 (UniProt Q53GQ0), the log2 fold change was -0.046.

Consider GBF1 (UniProt Q92538), for which the log2 fold change is -0.086.

In the case of HSPA8 (UniProt E9PN89), the log2 fold change was 0.167.

For GOLGB1 isoform 2 (UniProt Q14789), the log2 fold change was 0.009.

With GLRX3 (UniProt O76003), the log2 fold change is -0.164.

On to HMGN1 (UniProt P05114), for which the log2 fold change is 0.054.

For the target FKBP3 (UniProt Q00688), the log2 fold change is 0.006.

On to GDE1 (UniProt Q9NZC3), for which the log2 fold change is 0.033.

On to HRC (UniProt P23327), for which the log2 fold change was 0.01.

Regarding HEXB (UniProt P07686), the log2 fold change was -0.426 (active).

Regarding GYS1 (UniProt P13807), the log2 fold change is 0.229.

With FDXR isoform 7 (UniProt P22570), the log2 fold change was 0.052.

In the case of GTF2B (UniProt Q00403), the log2 fold change is -0.076.

As for GLYR1 (UniProt Q49A26), the log2 fold change was 0.099.

With GPKOW (UniProt Q92917), the log2 fold change is -0.056.

Regarding IFITM3 (UniProt Q01628), the log2 fold change was -0.004.

On to GALC (UniProt P54803), for which the log2 fold change was -0.275 (active).

Compound in a further test: CC[C@@H]1C(=O)N(C)c2cnc(Nc3ccc(C(=O)N[C@H]4CC[C@H](N5CCN(CC6CC6)CC5)CC4)cc3OC)nc2N1C(C)C [volasertib]
Described as above. Summed up: as §1
For FHOD1 (UniProt Q9Y613), the log2 fold change is -0.055.

With GLB1 (UniProt P16278), the log2 fold change is -1.11 (active).

Consider HDGFL2 (UniProt Q7Z4V5), for which the log2 fold change is 0.014.

On to FYB1 isoform 3 (UniProt O15117), for which the log2 fold change is -0.201.

For the target GSTT1 (UniProt P30711), the log2 fold change was -0.057.

As for HEXA (UniProt P06865), the log2 fold change is -0.479 (active).

For the target GLUL (UniProt P15104), the log2 fold change was 0.113.

As to HS1BP3 (UniProt Q53T59), the log2 fold change was -0.343 (active).

Take ICMT (UniProt O60725): the log2 fold change was 0.138.

As to HNRNPH2 (UniProt P55795), the log2 fold change is -0.667 (active).

Turning to GGA2 (UniProt Q9UJY4), the log2 fold change was 0.059.

In the case of GBA2 (UniProt Q9HCG7), the log2 fold change was 0.308 (active).

Turning to HK2 (UniProt P52789), the log2 fold change is -0.813 (active).

As for GMEB2 (UniProt Q9UKD1), the log2 fold change is -0.282 (active).

On to IFRD1 (UniProt O00458), for which the log2 fold change is -0.015.

GAK (UniProt O14976): the log2 fold change was 1.35.

In the case of HDAC7 isoform 5 (UniProt Q8WUI4), the log2 fold change is 0.01.

Turning to HNRNPUL1 (UniProt Q9BUJ2), the log2 fold change is -0.069.

Regarding HSD17B12 (UniProt Q53GQ0), the log2 fold change was -0.183.

Take GBF1 (UniProt Q92538): the log2 fold change is -0.474 (active).

On to HSPA8 (UniProt E9PN89), for which the log2 fold change was 0.114.

GOLGB1 isoform 2 (UniProt Q14789): the log2 fold change was -0.17.

With GLRX3 (UniProt O76003), the log2 fold change is -0.331 (active).

Regarding HMGN1 (UniProt P05114), the log2 fold change is 0.141.

As for FKBP3 (UniProt Q00688), the log2 fold change was 0.075.

As for GDE1 (UniProt Q9NZC3), the log2 fold change was 0.053.

With HRC (UniProt P23327), the log2 fold change was 0.043.

In the case of HEXB (UniProt P07686), the log2 fold change is -0.396 (active).

GYS1 (UniProt P13807): the log2 fold change was 0.224.

In the case of FDXR isoform 7 (UniProt P22570), the log2 fold change is 0.003.

On to GTF2B (UniProt Q00403), for which the log2 fold change was -0.323 (active).

As for GLYR1 (UniProt Q49A26), the log2 fold change was 0.054.

Take GPKOW (UniProt Q92917): the log2 fold change was -0.217.

Take IFITM3 (UniProt Q01628): the log2 fold change is 0.033.

Regarding GALC (UniProt P54803), the log2 fold change was -0.959 (active).

Compound in the next test: CC[C@H](C)N1C=C(C2=C(C=C(C=C21)C3=CN=C(C=C3)N4CCNCC4)C(=O)NCC5=C(C=C(NC5=O)C)C)C
Described as above. The method in brief:
as §1
In the case of FHOD1 (UniProt Q9Y613), the log2 fold change is 0.075.

On to GLB1 (UniProt P16278), for which the log2 fold change was 0.007.

Consider HDGFL2 (UniProt Q7Z4V5), for which the log2 fold change was -0.043.

As for FYB1 isoform 3 (UniProt O15117), the log2 fold change was 0.263.

As for GSTT1 (UniProt P30711), the log2 fold change is -0.038.

For the target HEXA (UniProt P06865), the log2 fold change is -0.028.

With GLUL (UniProt P15104), the log2 fold change was -0.041.

HS1BP3 (UniProt Q53T59): the log2 fold change was 0.073.

As for ICMT (UniProt O60725), the log2 fold change was -0.027.

In the case of HNRNPH2 (UniProt P55795), the log2 fold change was 0.073.

Consider GGA2 (UniProt Q9UJY4), for which the log2 fold change was 0.038.

For the target GBA2 (UniProt Q9HCG7), the log2 fold change is -0.082.

Take HK2 (UniProt P52789): the log2 fold change is 0.086.

In the case of GMEB2 (UniProt Q9UKD1), the log2 fold change was 0.062.

With IFRD1 (UniProt O00458), the log2 fold change is -0.14.

Regarding GAK (UniProt O14976), the log2 fold change is -0.401.

Regarding HDAC7 isoform 5 (UniProt Q8WUI4), the log2 fold change is 0.007.

With HNRNPUL1 (UniProt Q9BUJ2), the log2 fold change is 0.014.

For the target HSD17B12 (UniProt Q53GQ0), the log2 fold change was 0.

Turning to GBF1 (UniProt Q92538), the log2 fold change was 0.059.

Turning to HSPA8 (UniProt E9PN89), the log2 fold change was -0.205.

As for GOLGB1 isoform 2 (UniProt Q14789), the log2 fold change was -0.052.

Take GLRX3 (UniProt O76003): the log2 fold change is 0.066.

With HMGN1 (UniProt P05114), the log2 fold change was -0.044.

With FKBP3 (UniProt Q00688), the log2 fold change is 0.03.

Consider GDE1 (UniProt Q9NZC3), for which the log2 fold change was -0.092.

On to HRC (UniProt P23327), for which the log2 fold change was -0.014.

For the target HEXB (UniProt P07686), the log2 fold change is -0.013.

Regarding GYS1 (UniProt P13807), the log2 fold change was 0.059.

With FDXR isoform 7 (UniProt P22570), the log2 fold change was 0.025.

Consider GTF2B (UniProt Q00403), for which the log2 fold change is 0.091.

Consider GLYR1 (UniProt Q49A26), for which the log2 fold change was 0.026.

Take GPKOW (UniProt Q92917): the log2 fold change was 0.101.

As to IFITM3 (UniProt Q01628), the log2 fold change was 0.023.

GALC (UniProt P54803): the log2 fold change is -0.009.
